Reference: PubChem BioAssay (EPA / NIEHS)
Where a structure was tested more than once in an assay, its records may differ in their call. Calls of active or inactive are those of the source. Rule for the calls: active = hit-call score of the fitted dose curve at least 0.9, where 1 is the maximum; inactive = score below 0.9.

What was measured:
[1] = ATG_ISRE_CIS: Attagene CIS-FACTORIAL HepG2 Assay for human Interferon Regulatory Factor 1 (IRF1) binding to an Interferon-Stimulated Response Element (ISRE) (AID 2282948); conditions: HepG2 ISRE cis-reporter (Attagene), mRNA transcription readout; actives raise or lower the signal
Procedure, shortened: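 Endogenous transcription factor activity read as reporter transcript abundance via RT-PCR and capillary electrophoresis. HepG2 cells transiently transfected, 24 h chemical exposure. Gain or loss fitted against DMSO baseline.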

[2] = ATG_M_32_CIS: Attagene CIS-FACTORIAL HepG2 Assay for M32 Transcription Factor (Internal Marker) (AID 2282949); conditions: HepG2 Attagene cis-factorial M32 reporter, mRNA; actives raise or lower the signal;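 note: background control marker of the multiplexed CIS panel rather than a real target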
Procedure, shortened: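 HepG2 human liver cells transiently transfected with cis-promoter-driven multiple reporter transcription units, dosed 24 h. Reporter mRNA quantified by RT-PCR, FAM-labelled primer extension, HpaI digest and capillary electrophoresis; bidirectional fit versus DMSO baseline.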

[3] = ATG_M_06_CIS: Attagene CIS-FACTORIAL HepG2 Assay for M06 Transcription Factor (Internal Marker) (AID 2282950); conditions: HepG2 Attagene CIS-FACTORIAL M06 internal marker reporter; actives raise or lower the signal
Procedure, shortened: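 HepG2 liver cells, 24 h exposure. Reporter transcripts from transfected cis-element constructs quantified by RT-PCR/capillary electrophoresis fluorescence. Bidirectional curve fit against DMSO.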

[4] = target: Hypoxia-inducible factor 1-alpha (Homo sapiens) (UniProt Q16665); assay: ATG_HIF1a_CIS: Attagene CIS-FACTORIAL HepG2 Assay for human Hypoxia Inducible Factor 1 (HIF1A) (AID 2282951); conditions: HepG2 Attagene cis-factorial HIF1a reporter transcription; actives raise or lower the signal
Hypoxia-inducible factor 1-alpha (Homo sapiens), sequence (Q16665 whole entry, looked up): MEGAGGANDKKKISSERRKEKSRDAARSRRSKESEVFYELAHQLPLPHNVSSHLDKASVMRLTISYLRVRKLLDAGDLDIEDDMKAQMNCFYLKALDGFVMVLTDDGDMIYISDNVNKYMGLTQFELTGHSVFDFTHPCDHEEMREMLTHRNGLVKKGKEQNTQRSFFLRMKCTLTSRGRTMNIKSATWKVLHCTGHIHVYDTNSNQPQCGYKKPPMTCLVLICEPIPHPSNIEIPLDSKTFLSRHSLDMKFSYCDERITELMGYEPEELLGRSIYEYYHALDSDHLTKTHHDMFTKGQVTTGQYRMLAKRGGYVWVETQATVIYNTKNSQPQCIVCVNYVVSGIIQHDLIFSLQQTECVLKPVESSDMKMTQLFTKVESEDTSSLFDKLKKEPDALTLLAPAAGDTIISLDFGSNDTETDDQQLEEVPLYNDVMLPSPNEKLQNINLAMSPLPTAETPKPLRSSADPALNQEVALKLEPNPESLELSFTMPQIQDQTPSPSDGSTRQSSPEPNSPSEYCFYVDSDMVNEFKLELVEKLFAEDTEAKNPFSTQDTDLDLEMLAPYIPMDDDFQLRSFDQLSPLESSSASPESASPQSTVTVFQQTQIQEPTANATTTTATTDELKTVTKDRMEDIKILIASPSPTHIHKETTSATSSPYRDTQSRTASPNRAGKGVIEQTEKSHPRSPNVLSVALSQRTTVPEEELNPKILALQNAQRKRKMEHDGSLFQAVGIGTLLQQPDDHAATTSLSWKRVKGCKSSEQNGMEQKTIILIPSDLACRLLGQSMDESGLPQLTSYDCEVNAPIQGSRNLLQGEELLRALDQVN
Procedure, shortened: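 Endogenous-TF cis reporter readout, human HepG2 cells, 24 h incubation; mRNA detected via RT-PCR and capillary electrophoresis fluorescence; DMSO-normalised bidirectional fitting.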

[5] = target: Hepatocyte nuclear factor 6 (Homo sapiens) (UniProt Q9UBC0); assay: ATG_HNF6_CIS: Attagene CIS-FACTORIAL HepG2 Assay for human Hepatocyte Nuclear Factor 6 (HNF6) (AID 2282952); conditions: HepG2 Attagene cis-factorial HNF6 reporter transcription; actives raise or lower the signal
Hepatocyte nuclear factor 6 (Homo sapiens), sequence (Q9UBC0 whole entry, looked up, the tested form may be a part): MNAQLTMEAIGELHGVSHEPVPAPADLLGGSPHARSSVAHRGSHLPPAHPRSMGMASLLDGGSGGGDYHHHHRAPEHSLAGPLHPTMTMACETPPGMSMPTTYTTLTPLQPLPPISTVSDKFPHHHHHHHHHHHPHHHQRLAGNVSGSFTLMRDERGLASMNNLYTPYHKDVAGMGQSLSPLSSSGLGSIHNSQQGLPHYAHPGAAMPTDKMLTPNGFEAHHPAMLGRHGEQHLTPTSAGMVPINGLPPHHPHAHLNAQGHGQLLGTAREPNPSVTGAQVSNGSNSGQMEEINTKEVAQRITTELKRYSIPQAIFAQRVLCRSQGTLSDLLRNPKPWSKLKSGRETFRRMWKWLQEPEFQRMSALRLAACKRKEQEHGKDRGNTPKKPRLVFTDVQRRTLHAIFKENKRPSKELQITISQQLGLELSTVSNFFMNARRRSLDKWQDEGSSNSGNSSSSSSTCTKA
Procedure, shortened: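 Using cis-element reporters in HepG2 liver cells, the assay tracks endogenous factor-driven transcription 24 h post-dosing. Signal comes from 6-FAM-labelled, HpaI-digested RT-PCR fragments, with gain or loss scored against DMSO.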

[6] = target: Heat shock factor protein 1 (Homo sapiens) (UniProt Q00613); assay: ATG_HSE_CIS: Attagene CIS-FACTORIAL HepG2 Assay for human Heat Shock Transcription Factor 1 (HSE) (AID 2282953); conditions: HepG2 HSE cis-reporter, Attagene RNA transcription; actives raise or lower the signal
Heat shock factor protein 1 (Homo sapiens), sequence (Q00613 whole entry, looked up, the tested form may be a part): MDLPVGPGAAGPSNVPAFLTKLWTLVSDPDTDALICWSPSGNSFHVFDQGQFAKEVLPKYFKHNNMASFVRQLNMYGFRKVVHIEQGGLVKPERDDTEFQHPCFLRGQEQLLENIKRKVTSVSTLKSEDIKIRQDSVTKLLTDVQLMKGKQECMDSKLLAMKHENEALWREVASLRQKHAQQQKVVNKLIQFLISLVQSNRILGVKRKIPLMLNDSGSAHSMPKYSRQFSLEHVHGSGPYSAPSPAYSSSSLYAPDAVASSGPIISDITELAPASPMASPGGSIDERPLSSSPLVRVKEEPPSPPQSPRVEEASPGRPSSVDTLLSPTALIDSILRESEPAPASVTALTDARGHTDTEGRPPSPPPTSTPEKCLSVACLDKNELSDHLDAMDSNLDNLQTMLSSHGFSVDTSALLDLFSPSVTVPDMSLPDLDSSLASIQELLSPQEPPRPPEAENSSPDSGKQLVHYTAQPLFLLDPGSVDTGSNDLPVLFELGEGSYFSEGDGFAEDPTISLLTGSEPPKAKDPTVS
Procedure, shortened: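 Endogenous transcription factor activity captured via cis-promoter reporter units transfected into HepG2; treatment lasted 24 h. Fluorescence intensity of reporter fragments analysed with bidirectional curve fitting, DMSO baseline.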

[7] = ATG_MRE_CIS: Attagene CIS-FACTORIAL HepG2 Assay for human Metal Responsive Element (MRE) (AID 2282954); conditions: HepG2 MRE cis-reporter transcription, Attagene multiplex; actives raise or lower the signal
Procedure, shortened: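 Measured here is mRNA induction from an MRE cis-element reporter in HepG2 after 24 h, quantified by fluorescence of labelled RT-PCR products on capillary electrophoresis; gain- and loss-of-signal fits use DMSO as baseline.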

[8] = ATG_PBREM_CIS: Attagene CIS-FACTORIAL HepG2 Assay for human Phenobarbital-responsive Enhancer Module (PBREM) (AID 2282955); conditions: HepG2 PBREM cis-reporter, Attagene multiplexed transcription; actives raise or lower the signal
Procedure, shortened: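 Readout: reporter mRNA, fluorescent RT-PCR fragments separated by capillary electrophoresis. System: HepG2 transiently transfected with cis-regulated reporter units. Exposure: 24 h. Analysis: bidirectional, DMSO baseline.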

[9] = target: Paired box protein Pax-6 (Homo sapiens) (UniProt P26367); assay: ATG_Pax6_CIS: Attagene CIS-FACTORIAL HepG2 Assay for human Paired Box 6 (PAX6) (AID 2282956); conditions: HepG2 CIS-FACTORIAL PAX6 reporter transcription, RNA readout; actives raise or lower the signal
Paired box protein Pax-6 (Homo sapiens), sequence (P26367 whole entry, looked up): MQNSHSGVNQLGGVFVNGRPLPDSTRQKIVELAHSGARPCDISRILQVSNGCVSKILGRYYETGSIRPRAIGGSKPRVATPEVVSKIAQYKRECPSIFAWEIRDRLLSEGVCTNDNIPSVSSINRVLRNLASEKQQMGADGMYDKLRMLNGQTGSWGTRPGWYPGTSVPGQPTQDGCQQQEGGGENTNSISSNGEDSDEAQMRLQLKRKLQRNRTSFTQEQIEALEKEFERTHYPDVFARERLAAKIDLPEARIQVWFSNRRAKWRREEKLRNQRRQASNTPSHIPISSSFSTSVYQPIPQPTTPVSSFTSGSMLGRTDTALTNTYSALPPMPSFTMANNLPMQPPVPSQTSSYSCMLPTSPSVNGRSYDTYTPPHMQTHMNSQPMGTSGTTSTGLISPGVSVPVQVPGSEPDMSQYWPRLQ
Procedure, shortened: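 Read-out is reporter transcript level, measured by RT-PCR with fluorescent primer extension and capillary electrophoresis after 24 h dosing of transfected HepG2 cells. Activity in either direction fitted relative to DMSO control.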

[10] = ATG_PXRE_CIS: Attagene CIS-FACTORIAL HepG2 Assay for human Pregnane X Receptor Element (PXRE) (AID 2282957); conditions: HepG2 Attagene CIS-FACTORIAL PXRE reporter, mRNA; actives raise or lower the signal
Procedure, shortened: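 Using HepG2 transfected with multiple reporter transcription units, endogenous factor-driven transcription was scored as reporter mRNA after 24 h exposure.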

[11] = ATG_RORE_CIS: Attagene CIS-FACTORIAL HepG2 Assay for human RAR-related Orphan Receptor Element (RORE) (AID 2282959); conditions: HepG2 Attagene cis-factorial RORE reporter, mRNA; actives raise or lower the signal
Procedure, shortened: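 Measured here: transcript induction of a cis-regulated reporter in HepG2 cells transiently transfected via FuGene 6. After 24 h, RNA was processed by RT-PCR and fluorescent capillary electrophoresis; DMSO defined baseline activity.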

[12] = ATG_Sox_CIS: Attagene CIS-FACTORIAL HepG2 Assay for human SRY-box transcription factor (SOX) (AID 2282960); conditions: HepG2 Attagene cis-factorial SOX reporter, mRNA; actives raise or lower the signal
Procedure, shortened: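 Using transiently transfected HepG2 cells, reporter transcription driven by cis elements was assessed 24 h after dosing. Signal was fluorescence of capillary-separated RT-PCR products, with DMSO defining baseline activity.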

[13] = target: Transcription factor Sp1 (Homo sapiens) (UniProt P08047); assay: ATG_Sp1_CIS: Attagene CIS-FACTORIAL HepG2 Assay for human Specificity Protein 1 (Sp1) (AID 2282961); conditions: HepG2 Sp1 cis-reporter transcription, actives raise or lower the signal
Transcription factor Sp1 (Homo sapiens), sequence (P08047 whole entry, looked up): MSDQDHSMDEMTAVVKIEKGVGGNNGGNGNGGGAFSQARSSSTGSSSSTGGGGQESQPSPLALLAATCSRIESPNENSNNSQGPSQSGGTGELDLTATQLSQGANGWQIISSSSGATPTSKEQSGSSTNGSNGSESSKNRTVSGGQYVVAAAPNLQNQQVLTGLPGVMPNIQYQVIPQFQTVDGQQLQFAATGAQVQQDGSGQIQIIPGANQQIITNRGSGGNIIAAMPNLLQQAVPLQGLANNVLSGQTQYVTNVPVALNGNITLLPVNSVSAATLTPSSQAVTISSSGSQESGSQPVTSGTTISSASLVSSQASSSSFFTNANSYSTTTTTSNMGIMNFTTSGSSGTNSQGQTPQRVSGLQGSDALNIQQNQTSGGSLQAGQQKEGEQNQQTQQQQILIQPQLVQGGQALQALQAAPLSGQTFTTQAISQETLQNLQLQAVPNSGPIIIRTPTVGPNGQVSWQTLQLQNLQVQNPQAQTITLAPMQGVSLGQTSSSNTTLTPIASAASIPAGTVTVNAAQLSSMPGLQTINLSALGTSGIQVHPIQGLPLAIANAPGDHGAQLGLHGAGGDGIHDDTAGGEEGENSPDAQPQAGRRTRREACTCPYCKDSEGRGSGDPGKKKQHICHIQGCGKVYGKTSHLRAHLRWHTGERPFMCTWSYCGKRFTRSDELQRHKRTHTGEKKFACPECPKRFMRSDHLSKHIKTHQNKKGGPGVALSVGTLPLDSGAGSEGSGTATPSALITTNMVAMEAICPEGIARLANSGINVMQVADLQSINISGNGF
Procedure, shortened: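 After transient transfection of HepG2 cells with cis-promoter reporter units and 24 h chemical treatment, reporter transcripts were quantified by RT-PCR and capillary electrophoresis fluorescence. Gain- and loss-of-signal fitted against DMSO.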

[14] = ATG_SREBP_CIS: Attagene CIS-FACTORIAL HepG2 Assay for human Sterol Regulatory Element Binding (SREBP) (AID 2282962); conditions: HepG2 Attagene cis-factorial SREBP reporter, mRNA; actives raise or lower the signal
Procedure, shortened: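 Endogenous SREBP activity read as cis-element-driven reporter transcript in transiently transfected HepG2, 24 h post-dosing; quantified via RT-PCR plus capillary electrophoresis of fluorescent fragments. Gain or loss of signal fitted relative to DMSO baseline.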

[15] = target: Signal transducer and activator of transcription 3 (Homo sapiens) (UniProt P40763); assay: ATG_STAT3_CIS: Attagene CIS-FACTORIAL HepG2 Assay for human Signal Transducer and Activator of Transcription 3 (STAT3) (AID 2282963); conditions: HepG2, Attagene cis-factorial STAT3 reporter transcription; actives raise or lower the signal
Signal transducer and activator of transcription 3 (Homo sapiens), sequence (P40763 whole entry, looked up, the tested form may be a part): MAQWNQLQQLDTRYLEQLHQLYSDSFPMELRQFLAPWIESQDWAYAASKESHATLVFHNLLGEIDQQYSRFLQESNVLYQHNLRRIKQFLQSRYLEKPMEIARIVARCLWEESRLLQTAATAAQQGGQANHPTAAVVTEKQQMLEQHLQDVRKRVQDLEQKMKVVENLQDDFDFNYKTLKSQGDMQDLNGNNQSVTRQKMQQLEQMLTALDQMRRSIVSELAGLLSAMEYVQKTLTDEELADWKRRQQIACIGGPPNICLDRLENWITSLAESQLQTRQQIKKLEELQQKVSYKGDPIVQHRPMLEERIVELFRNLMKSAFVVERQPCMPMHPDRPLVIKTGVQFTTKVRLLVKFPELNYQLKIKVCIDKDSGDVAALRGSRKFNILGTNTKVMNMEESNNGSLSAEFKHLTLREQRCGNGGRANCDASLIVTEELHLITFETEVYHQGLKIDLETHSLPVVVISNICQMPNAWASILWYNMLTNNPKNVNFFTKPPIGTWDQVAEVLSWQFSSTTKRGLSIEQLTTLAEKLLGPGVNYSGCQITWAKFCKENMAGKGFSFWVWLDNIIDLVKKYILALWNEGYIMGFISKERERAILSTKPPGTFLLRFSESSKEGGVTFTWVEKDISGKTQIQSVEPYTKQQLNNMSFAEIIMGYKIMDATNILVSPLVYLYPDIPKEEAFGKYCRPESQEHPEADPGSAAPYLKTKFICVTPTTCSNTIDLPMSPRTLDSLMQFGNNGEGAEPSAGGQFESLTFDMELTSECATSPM
Procedure, shortened: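 Fluorescence intensity of 6-FAM-labelled reporter fragments, separated by capillary electrophoresis after RT-PCR, gave the signal. Cells were HepG2 transfected with cis-element reporter units and treated 24 h; fitting was bidirectional relative to DMSO.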

[16] = ATG_TA_CIS: Attagene CIS-FACTORIAL HepG2 Assay for human TA Basal Promoter (AID 2282964); conditions: HepG2 Attagene CIS-factorial TA basal promoter reporter; actives raise or lower the signal
Procedure, shortened: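 Fluorescence from labelled RT-PCR reporter fragments, separated by capillary electrophoresis, gives the signal. Cells: HepG2 transiently carrying multiple reporter units, 24 h chemical dosing. Gain or loss relative to DMSO.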

[17] = ATG_TCF_b_cat_CIS: Attagene CIS-FACTORIAL HepG2 Assay for human T-Cell-Factor with beta-catenin (TCF/b-cat) (AID 2282965); conditions: HepG2 TCF/beta-catenin cis-reporter transcription, actives raise or lower the signal
Procedure, shortened: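 HepG2, transient MRTU transfection, cis-element-driven reporters (endogenous TFs). 24 h compound exposure. Readout: reporter mRNA by RT-PCR + 6-FAM primer extension, HpaI digest, capillary electrophoresis. Gain/loss fit vs DMSO baseline.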

[18] = ATG_GRE_CIS: Attagene CIS-FACTORIAL HepG2 Assay for human Glucocorticoid Response Elements (GRE) (AID 2282947); conditions: HepG2 GRE cis-reporter, Attagene multiplex mRNA; actives raise or lower the signal
Procedure, shortened: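 Fluorescence intensity of reporter-specific cDNA fragments, separated by capillary electrophoresis, provides the signal. Constructs carry cis-regulating promoters in transiently transfected HepG2 liver cells; 24 h incubation; fitting is bidirectional against DMSO.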

[19] = ATG_PPRE_CIS: Attagene CIS-FACTORIAL HepG2 Assay for human Peroxisome Proliferator-activated Response Element (PPRE) (AID 2282958); conditions: HepG2 PPRE cis-element reporter, Attagene transcription factor profiling; actives raise or lower the signal
Procedure, shortened: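 After human HepG2 hepatoma cells were transiently transfected with cis-promoter reporter constructs, they were exposed to test chemicals for 24 hours. Reporter RNA was then reverse-transcribed, PCR-amplified, FAM-labeled, HpaI-digested and quantified by capillary electrophoresis.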

Measured: AC50

Cc1cc(-c2ccc(N)c(C)c2)ccc1N
active: [10] 46.7 µM
inactive: [1] | [2] | [3] | [4] | [5] | [6] | [7] | [8] | [9] | [10] | [11] | [12] | [13] | [14] | [15] | [16] | [17]

O=C(N[C@H]1CN2CCC1CC2)c1cc2ccoc2cn1
active: [1] 82.4 µM
inactive: [18] | [2] | [3] | [4] | [5] | [6] | [7] | [9] | [10] | [19] | [11] | [12] | [13] | [15] | [16] | [17]

Cc1ccc(O)c(C)c1
inactive: [18] | [1] | [2] | [3] | [4] | [5] | [6] | [7] | [9] | [10] | [19] | [11] | [12] | [13] | [15] | [16]
active: [17] 168 µM

Nc1ccc(-c2ccc(N)cc2)cc1
inactive: [18] | [1] | [2] | [3] | [4] | [5] | [6] | [7] | [9] | [10] | [11] | [12] | [13] | [14] | [15] | [16] | [17]

O=S(=O)(O)C(F)(F)C(F)(F)C(F)(F)C(F)(F)F
inactive: [18] | [1] | [2] | [3] | [4] | [5] | [6] | [7] | [8] | [9] | [10] | [19] | [11] | [12] | [13] | [15] | [16] | [17]

Clc1ccc(Cl)cc1
inactive: [18] | [1] | [2] | [3] | [4] | [5] | [6] | [7] | [9] | [10] | [19] | [11] | [12] | [13] | [14] | [15] | [16] | [17]
active: [4] 5.24 µM | [6] 179 µM
